A549 tox = Nrf2 qHTS screen for inhibitors: counterscreen for cytotoxicity | A549 ARE-Fluc cells, CellTiter-Fluor viability, 18-24 h | Potency, µM (titrated, usually from 46 µM), for the others: at the highest dose activity change, negative = cytotoxicity, most hits filed as inhibitors | 390,000 tested, 0.16% active; note: potency is the fitted concentration of half-maximal effect; % is set by controls: 0 for no effect and ±100 for the full control effect
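A549 ARE-Fluc cells in 5% FBS OPTI-MEM, 5000 cells/well, rested 2 h then exposed to compounds in concentration-response for 18-24 h at 37 °C. Viability by CellTiter-Fluor fluorescence (Ex 405/Em 525) after 30 min; luciferase luminescence (BugLite, 15 min, RT) read afterwards.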
Nrf2 activator = qHTS of Nrf2 Activators. AREc32 ARE-luciferase reporter (MCF7-derived line), luminescence, 24 h. Potency, µM (series often up to 46.1 µM), for the others: top-dose activation, hits mostly activators. 410,000 tested, 0.31% active. AID 624171, 2012; note: potency is the fitted concentration of half-maximal effect; % of control where 0% means no effect; nearly all actives have a fitted effect of over 65% in size
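Luminescent ARE reporter assay in AREc32_Fluc cells: overnight plating at 37 deg C, 24 hr compound incubation, Steady-Glo added, 30 min RT before reading.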
Nrf2 inh = Nrf2 qHTS screen for inhibitors | A549 ARE-Fluc reporter, luciferase luminescence, 18-24 h | Potency, µM (doses to about 46 µM), for the others: at the highest dose activity change, negative = inhibition, usual class: inhibitors | 360,000 tested, 2.1% active; note: potency is the fitted concentration of half-maximal effect; % is set by controls: 0 for no effect and ±100 for the full control effect; nearly all actives have a fitted effect of over 60% in size
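A549 ARE_Fluc cells (5000/well, 5% FBS OPTI-MEM) pre-incubated 2 h, then treated with compounds 18-24 h at 37C/5% CO2 in concentration-response. CellTiter-Fluor viability read first; BugLite luciferase luminescence after 15 min at room temperature gives Nrf2 activity.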
IL2 activator = qHTS of IL-2 Activators; 360,000 tested, 0.065% active; activation, % (series mostly up to about 46 µM); AID 652025, 2013; IL-2 activation reporter assay, cell-based qHTS; stimulated with anti-CD3/CD4/CD28 beads; in transgenic mouse T cells; in the data active = activation above about 50%; inconclusive = mostly about 30% to 49%; note: 0% is about no effect
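Unstimulated transgenic mouse T cells, 750 per well, received compound and, after 60 minutes, anti-CD3/anti-CD4 bead plus anti-CD28 stimulation. EGFP and DsRed were quantified after 18 hours.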
The depositor's hits bear a star; ? = inconclusive; / = not tested or not shown; [ ] = another dose, or the depositor's remark. Sampled rows, rich in hits. Any-hit rate of the full collection: about 2.3%. Unless noted, calls come from the whole dose curve; as a rule, active = well fitted curve in the direction sought with a large enough effect; inconclusive = small, poorly fitted or top-dose-only effect, or another doubt; inactive = no such curve, though single readings can be large; an effect the other way counts as inactive or inconclusive.

SMILES	A549 tox	Nrf2 activator	Nrf2 inh	IL2 activator
c1nc(NCCCN2CCOCC2)c2cc(-c3ccc4c(c3)OCO4)ccc2n1	15%	/	-27%	/
NS(=O)(=O)c1cccc(NC(=O)c2cc(=O)c3ccccc3o2)c1	-12%	13µM*	-2%	0
O=C(N/N=C/C(Cl)=C\c1ccccc1)c1cnccn1	8%	16µM*	?	-2
CC(C)(C)C(=O)Nc1ccc(C(=O)Nc2cc(NC(=O)c3ccc(NC(=O)C(C)(C)C)cc3)cc(C(=O)O)c2)cc1	-5%	4%	?	0
COc1ccc2c(Sc3ccc(C)cc3)c(C(=O)NC(C)C)[nH]c2c1	-2%	0%	23µM*	/
CC(=O)Nc1ccc(NS(=O)(=O)c2c(C(=O)N3CCC(C)CC3)c(C)n(C)c2C)cc1	-13%	0%	/	/
CC(=O)c1c(C)[nH]c(C(=O)Nc2nc(-c3ccc(Cl)cc3)cs2)c1C	1%	1%	?	-1
Cc1ccc(N2CC(C(=O)Nc3nccs3)CC2=O)cc1Cl (configuration not stated)	16µM*	-2%	?	2
Cn1c(=O)c(=O)n(C)c2cc(S(=O)(=O)Nc3ccc(Cl)c(C(F)(F)F)c3)ccc21	1%	0%	7%	/
O=C1CCC(C(=O)OCC(=O)c2ccccc2)N1 (configuration not stated)	1%	0%	4%	-2
FC(F)(F)c1nc(N2CCCC2)ncc1-c1nnnn1-c1ccc(Cl)cc1	-13%	3%	13µM*	-3
NCCC(=O)Nc1cccc(-c2nn3c(=O)cc(N4CCNCC4)nc3s2)c1	3%	/	-6%	/
COc1ccc(C(=O)Nc2nc(-c3ccccn3)cs2)cc1S(=O)(=O)N1CCOCC1	-3%	0%	16µM*	0
Cn1c(=O)c2sccc2n(Cc2cccc(Br)c2)c1=O	-1%	0%	10µM*	-2
COc1ccc(-c2cnc(SCC(=O)Nc3cc(C)on3)n2Cc2ccco2)cc1	-7%	0%	-13%	-1
Cc1ccccc1C(=O)Oc1cc(N)n(S(=O)(=O)c2ccccc2)n1	-3%	-1%	7.3µM*	-2
CC(CNC(=O)Cn1ccc2cc(S(=O)(=O)N3CCCCCC3)ccc21)c1ccccc1 (configuration not stated)	-1%	-1%	21µM*	/
CC12CCC(C/C1=N\N=C1\NC(=O)/C(=C\c3cccc(Br)c3)S1)C2(C)C (configuration not stated)	?	7%	18µM*	0
CCOC(=O)Cc1ccc(NC(=O)c2ccc(C(C)(C)C)cc2)cc1	?	-1%	2.6µM*	0
Cc1cc(-c2csc3nc[nH]c(=S)c23)cc(C)c1C	?	9%	23µM*	-2
Cn1c(=O)c2[nH]c(Cc3cccc4ccccc34)nc2n(C)c1=O	-8%	3%	21µM*	1
CN(CCO)c1nc(-c2cccs2)nc2ccccc12	-3%	/	-29%	/
COc1ccc(NS(=O)(=O)c2ccc3[nH]c4c(c3c2)CCCCC4)cc1	?	0%	16µM*	/
CCCCN(CCCC)S(=O)(=O)c1ccc(NS(=O)(=O)c2ccc(NC(C)=O)cc2)cc1	-10%[1.84 µM]	0%	16µM*	-1
Cc1nc(-c2ccc(S(=O)(=O)N(Cc3ccccc3)C(C)C)cc2)co1	9%	1%	/	/
SMILES	A549 tox	Nrf2 activator	Nrf2 inh	IL2 activator
CCCCCCCCn1ccc(=N)cc1	0%	-2%	-23%	-1
COc1ccc(N2CCN(C(=O)C(C)n3c(=O)cc(C(F)(F)F)c4c(C)nn(C)c43)CC2)cc1 (configuration not stated)	0%	-1%	?	/
CSc1nc2sc3c(c2c(=O)n1-c1ccccc1C)CCCC3	0%	2%	/	/
O=C(Nc1ccc2oc(-c3cccnc3)nc2c1)c1ccc(-c2ccc(OC(F)(F)F)cc2)o1	1%	6%	-13%	/
O=C(c1ccc(Sc2cccc(Cl)c2)c([N+](=O)[O-])c1)N1CCN(c2ccccn2)CC1	-12%	1%	16µM*	2
Nc1c(C(=O)N/N=C/c2ccc(F)cc2)oc2nc(-c3ccccc3)cc(-c3ccco3)c12	-8%	11%	?	230*
Cc1cc(N/N=C/c2c(O)ccc3ccccc23)nc(-c2ccccc2O)n1	?	7.1µM*	?	0
N#C/C(=N\Nc1cc(Cl)cc(Cl)c1)c1nnc2n1CCCCC2	?	-1%	18µM*	0
Nc1c(C(=O)Nc2nc3ccccc3s2)sc2nc(-c3cccs3)ccc12	?	?	21µM*	18
Cc1ccc(NC(=O)COc2cccc(C)c2C)cc1S(=O)(=O)N1CCCCCC1	-10%	0%	26µM*	-2
N#C/C(=C\c1ccc(C(=O)O)cc1)c1nc2sc3c(c2c(=O)[nH]1)CCCC3	-3%	2%	0%	301*
COCCN(C(=O)COC(=O)/C=C/c1nc2ccccc2s1)c1c(N)n(Cc2ccccc2)c(=O)[nH]c1=O	4%	?	?	-1
COCCNc1nc2c(c(=O)n(C)c(=O)n2C)n1Cc1cccc(C(F)(F)F)c1	-20%	1%	16µM*	0
COc1cc(OC)cc(C(=O)N2CC(=O)Nc3ccc(Cl)cc3C2c2ccccc2)c1 (configuration not stated)	0%	0%	3%[9.27 µM]	/
O=C(Nc1cccc(Oc2ccc(C(=O)O)c(C(=O)O)c2)c1)c1ccc(-c2ccccc2)cc1	4%	0%	16µM*	0
Cc1cccc(-c2nc(SCC(=O)Nc3cccc(C(F)(F)F)c3)n3[nH]c(=O)cc3n2)c1	13%	7%	15%	/
Cc1nc(-c2cccs2)sc1C(=O)O	4%	0%	?	-2
COc1ccc(CN2CCN(S(=O)(=O)c3ccc(F)cc3)CC2)cc1OC	-7%[1.84 µM]	0%	?	1
CC1CC2C3CCC4=CC(=O)C=CC4(C)[C@@]3(Cl)C(O)CC2(C)C1(O)C(=O)CO (some centres not stated)	-13%	0%	?	-1
OCCCNc1ncnc2c1[nH]c1ccccc12	1%	0%	-11%	0
CC(=O)N1CCN(c2nc(CC(C)C)c3c(c2C#N)CCC3)CC1	1%	1%	-10%	0
COc1ccc(C2CC(c3cccs3)=NN2C(=O)CSc2nc3c(cnn3-c3ccccc3)c(=O)[nH]2)cc1 (configuration not stated)	-26%	-1%	16µM*	-2
Cc1ccc(-n2cnc3c(sc4nc(N5CCOCC5)c5c(c43)CCCC5)c2=O)cc1	-1%	0%	10%	1
COc1ccc(-c2cc3nc(C)n(N)c(=O)c3s2)cc1	16%	-3%	6.5µM*	0
O=C(Nc1nc2c(s1)CN(Cc1ccccc1)CC2)C1CCC1	3%	4%	?	0

Source: PubChem BioAssay (National Center for Advancing Translational Sciences (NCATS))
